GLS inh = blocks human kidney-isoform glutaminase activity | 410,000 compounds, 0.21% hits | AID 624170 | Potency, µM (top dose mostly 45.5 µM), for inactives: at the top dose activity change, negative = inhibition, usual class: inhibitors | O94925 | GLS enzymatic activity, qHTS titration; also: % is scaled to controls: 0 for no effect and ±100 for the full control effect
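Enzyme dispensed in phosphate buffer (45 mM, pH 8.2, 0.02% Tween-20), compounds pinned in, then 1 mM L-glutamine solution and the glutamate oxidase–HRP–Amplex Red mix added; fluorescence read immediately and again after 30 min at room temperature.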
FEN1 inh-1 = blocks human flap endonuclease 1. P39748. Recombinant FEN1 flap cleavage, fluorescence, 15 min. Potency, µM (top dose mostly 114 µM), for the others: at the top dose activity change, negative = inhibition, hits mostly inhibitors. 390,000 compounds, 0.35% hits; also: % is scaled to controls: 0 for no effect and ±100 for the full control effect; nearly all actives have a fitted effect of over 65% in size
Target sequence (P39748 whole entry, looked up): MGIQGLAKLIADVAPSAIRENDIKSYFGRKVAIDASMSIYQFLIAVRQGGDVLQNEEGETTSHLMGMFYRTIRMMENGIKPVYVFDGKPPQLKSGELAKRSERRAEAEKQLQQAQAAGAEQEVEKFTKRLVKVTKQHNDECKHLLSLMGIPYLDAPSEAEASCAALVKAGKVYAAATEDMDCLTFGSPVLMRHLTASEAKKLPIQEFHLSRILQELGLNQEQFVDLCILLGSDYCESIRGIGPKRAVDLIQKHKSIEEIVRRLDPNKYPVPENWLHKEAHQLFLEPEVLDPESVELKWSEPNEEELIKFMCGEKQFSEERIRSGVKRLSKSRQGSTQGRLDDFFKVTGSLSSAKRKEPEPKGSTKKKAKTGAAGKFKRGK
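In this screen, 50 nM flap DNA substrate was added to 10 nM FEN1 pretreated with compound for 15 min at room temperature; cleavage was followed with reads at 0 and 15 min, and Hill fitting gave concentration–response parameters.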
APEX1 inh = blocks human APE1 abasic DNA cleavage; recombinant APE1, TAMRA/BHQ-2 abasic DNA cleavage fluorescence; Potency, µM (doses to about 65.8 µM), without a hit: at the top dose activity change, negative = inhibition, hits mostly inhibitors; 350,000 compounds, 0.35% hits;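 also: plate controls were vehicle for no effect and reference inhibitor for full effect; nearly all actives have a fitted effect of over 55% in size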
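0.75 nM APE1 + cpd, 15 min RT; start w/ 50 nM TAMRA/BHQ-2 THF-abasic dsDNA; kinetic fluor 525/598 nm ×3 reads @60 s; Δ(read3−read1); normalized to DMSO and NSC13755 control wells.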
RECQ1 helicase = inhibitors of human RECQ1 DNA helicase; P46063; RECQ1 DNA unwinding, red fluorescence kinetic read; Potency, µM (titrated, usually from 57.3 µM), without a hit: top-dose activity, negative = inhibition, hits mostly inhibitors; 240,000 compounds, 0.54% hits;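 also: plate controls were vehicle for no effect and no enzyme for full effect; nearly all actives have a fitted effect of over 30% in size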
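RECQ1T1 50 nM; forked duplex (20 bp + 30-nt ss tails) 200 nM, ATP 2 mM final; pH 8.0, 2 mM MgCl2, 2.5 ug/ml poly(dI-dC); 15 min compound preincubation; discontinuous kinetic read over 2 h at RT.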
BLM inh = inhibitors of human Bloom syndrome helicase BLM. Potency, µM (titrated, usually from 56.1 µM), for inactives: at the top dose activity change, negative = inhibition, usual class: inhibitors. recombinant BLM DNA unwinding, fluorescence dequenching. 350,000 compounds, 0.2% hits. P54132;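 also: plate controls were vehicle for no effect and no enzyme for full effect; nearly all actives have a fitted effect of over 35% in size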
PGK inhibitor = inhibitors of T. brucei phosphoglycerate kinase; Potency, µM (titrated, usually from 57.5 µM), for the others: at the highest dose activity change, negative = inhibition, most hits filed as inhibitors; 380,000 compounds, 0.043% hits; PGK/GAPDH coupled, Kinase-Glo luminescence, 60 min; also: % is scaled to controls: 0 for no effect and ±100 for the full control effect; nearly all actives have a fitted effect of over 60% in size
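Recombinant glycosomal PGK reaction used 1,3-bisphosphoglycerate generated in-well by GAPDH (100nM final) in 100mM TEA pH 7.6, 5mM MgCl2, 0.01% Tween-20. After 60 minutes at room temperature, ATP was read by Kinase-Glo Plus luminescence end-point.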
FEN1 inh-2 = FEN1 inhibition, cherry-pick retest; Potency, µM, usual class: inhibitors; shares compounds with FEN1 inh-1; 880 compounds, 79% hits; AID 720498; FEN1 flap cleavage, TAMRA/BHQ2 fluorogenic DNA substrate; also: nearly all actives have a fitted effect of over 60% in size
* hit, by the source's call; i = inactive; ? = inconclusive; nt = no result shown; [ ] = dose if it differs, or a comment. In the library only some 0.86% were active in any assay of this set; here they are far more common. Calls follow the shape of the dose curve; as a rule, active = well fitted curve in the direction sought with a large enough effect; inconclusive = small, poorly fitted or top-dose-only effect, or another doubt; inactive = no such curve, though single readings can be large; an effect the other way counts as inactive or inconclusive. Potency is read from the fitted curve at half-maximal effect.

SMILES	GLS inh	FEN1 inh-1	APEX1 inh	RECQ1 helicase	BLM inh	PGK inhibitor	FEN1 inh-2
O=C(CCC1N=C2c3ccccc3N=C(SCC(=O)Nc3ccc(F)cc3)N2C1=O)NCc1cccs1 (stereo unspecified)	-7.8%	-26.8%	nt	nt	-3.8%	-4.3%	nt
O=c1cc(-c2ccc(O)cc2)oc2ccc3ccccc3c12	-4.3%	?	-6.7%	nt	nt	?	?
Cc1ccc(O)c(NC(=O)c2noc3c2CCCC3)c1	29.1%	-6.7%	nt	nt	-4.4%	i	nt
CCCOC(=O)c1cc(-c2ccc(/C=C3/C(=O)N(C)C(=O)C(C#N)=C3C)o2)ccc1Cl	24.8%	0.1%	nt	nt	nt	-6.7%	nt
NS(=O)(=O)c1ccc(CCNC(=O)COC(=O)c2ccc([N+](=O)[O-])o2)cc1	-2.5%	?	-42.4%	nt	nt	-5.0%	10.7*
Cc1cc(C)c2c(N)c3cccc(C)c3nc2n1	2.1%	25.1µM*	?	-2.9%	252.7%	-2.1%	15.1*
CCOC(=O)c1cc2c(=O)n3ccccc3nc2n(Cc2ccco2)c1=NC(=O)c1cccc(C)c1	4.3%	-0.1%	nt	nt	-2.1%	14.8%	nt
NS(=O)(=O)c1ccc(CCNC(=O)COC(=O)Cc2ccc([N+](=O)[O-])cc2)cc1	-13.0%	-7.7%	-5.1%	nt	nt	i	nt
O=S(=O)(CCc1ccccc1)c1nnnn1C1CCCCC1	nt	nt	-0.4%	7.7%	0.8%	nt	nt
O=C(COc1ccccc1)Nc1ccc2nc(SCC(=O)N3CCCC3)sc2c1	-7.5%	-5.6%	nt	nt	-4.1%	i	nt
Cc1cccc(NC(=O)CN2C(=O)N/C(=C\c3ccccc3OCc3ccc(C(=O)O)cc3)C2=O)c1	-20.6%	?	76.8%	nt	-10.4%	-7.4%	75.7*
CCN(CC)Cc1cc(Nc2c3ccccc3nc3c4ccccc4n(C)c23)cc(CN(CC)CC)c1O	22.7%	28.2µM*	nt	nt	nt	7.1%	19*
N#C/C(=C\c1ccc(O)c(O)c1)C(=O)Nc1cccc2ncccc12	12.7%	44.7µM*	2.99µM*	nt	12.6µM*	?	?
O=C(Nc1ccc2c(c1)OCCO2)c1cnn2c1NC(=C1CC1)C=C2C(F)F	nt	nt	22.2%	nt	nt	nt	nt
COCCN(C(=O)COC(=O)c1cc2c(s1)CCC2)c1c(N)n(Cc2ccccc2)c(=O)[nH]c1=O	10µM*	39.8µM*	0.752µM*	nt	nt	?	75.7*
Cn1cncc1CNc1ncnc2ccc(-c3ccc4c(c3)OCO4)cc12	nt	nt	nt	nt	nt	nt	?
O=C(Nc1ccc(Cl)cc1Cl)[C@@H]1CC=C[C@@H]2CCN(Cc3ccccc3)C(=O)[C@@H]21	nt	0.3%	nt	nt	nt	nt	nt
CC(C)(C)c1ccc(O)c(N=Cc2cccc([N+](=O)[O-])c2)c1	nt	-5.0%	nt	nt	nt	nt	nt
COc1ccc(CNc2ncnc3cc(Cl)ccc23)cc1OC	1.8%	1.9%	-1.7%	-2.5%	-4.1%	-1.9%	nt
c1nc(NCCCN2CCCCC2)c2cc(-c3ccc4c(c3)OCO4)ccc2n1	nt	nt	nt	nt	nt	nt	33.8*
CC1CCN(C(=O)CN2c3ccc(Br)cc3-c3ccccc3S2(=O)=O)CC1	-2.1%	8.0%	nt	nt	-6.2%	-0.8%	nt

Screening data (PubChem BioAssay)
